# Results published in the supplement of paper PMC8728848.
# About 410 targets per protein were measured; listed, in parts, are those with the strongest signals and a random draw of the rest.
# B1: AT5G01260(PC)(40) (Arabidopsis thaliana), Q9LFB0 (protein)
# chain: MIGIGRTLTSSSPSKIILEDLPPGIYRYGTEIFTSVPRKTFHHIKFLRLDSAQSSRILKPVPLRSSSIKDSQVNVEDEEIEASNKTVRVRFQLRKECVFGEHFFIVGDDPVFGGLWDPETALPLNWSDGNVWTVDLDLPVGRLVEFKLLLKAQTGEILWQPGPNRALETWETNKTIRICEDWDNADLQMMIEEDFVPYTNISSIGSEDEDEVLGSVQQNSSVVAVENAGYVSDESAQNSSFSIQSEKTMEPSNGALTAREVIKEAMFTEEESPVLVPGLIPLSDLDNEQVEVINEGKAETFPEVDKKQEPKAERNKKAKVKAISLFEKSEQEAVKSVEQRQYNAVEEEQQRLETEPLGTPDVLFENDIQWGRRTLYKLLSNFRLF
# Legend:
# Experiment in all cases: glycan array binding signal (z-score within array); higher = stronger binding
# Conditions in all cases: glycan notation: IUPAC condensed, linker removed
# Gal(b1-4)GlcNAc = target: Gal(b1-4)GlcNAc
# How it was run: (§1)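 Columns mapping to the same glycan were averaged after glycan names were converted to IUPAC-condensed notation. The data come from 3228 arrays in the Consortium for Functional Glycomics database, limited to those with an available protein sequence. Binding is reported as a within-array Z-score averaged across arrays of one protein sequence and across linkers.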
# [1] = target: Gal(b1-4)GlcNAc(b1-2)Man(a1-3)[GlcNAc(b1-2)Man(a1-6)]Man(b1-4)GlcNAc(b1-4)GlcNAc
# How it was run: as §1
# [2] = target: Gal(b1-4)GlcNAc(b1-2)[Gal(b1-4)GlcNAc(b1-4)]Man(a1-3)[GlcNAc(b1-4)][Gal(b1-4)GlcNAc(b1-2)[Gal(b1-4)GlcNAc(b1-6)]Man(a1-6)]Man(b1-4)GlcNAc(b1-4)GlcNAc
# How it was run: as §1
# [3] = target: Gal(b1-4)GlcNAc(b1-2)[Gal(b1-4)GlcNAc(b1-6)]Man(a1-6)[Gal(b1-4)GlcNAc(b1-2)Man(a1-3)]Man(b1-4)GlcNAc(b1-4)GlcNAc
# How it was run: as §1
# [4] = target: Gal(b1-4)GlcNAc(b1-2)[Gal(b1-4)GlcNAc(b1-6)]Man(a1-6)[Gal(b1-4)GlcNAc(b1-2)Man(a1-3)]Man(b1-4)GlcNAc(b1-4)[Fuc(a1-6)]GlcNAc
# How it was run: as §1
# [5] = target: Gal3S(b1-4)[Fuc(a1-3)]Glc6S
# How it was run: as §1
# Gal6S(b1-3)GlcNAc6S = target: Gal6S(b1-3)GlcNAc6S
# How it was run: as §1
# [6] = target: GalNAc(a1-3)GalNAc(b1-3)Gal(a1-4)Gal(b1-4)Glc
# How it was run: as §1
# [7] = target: GalNAc(b1-3)Gal(a1-4)Gal(b1-4)GlcNAc
# How it was run: as §1
# [8] = target: GalNAc(b1-3)Gal(a1-6)Gal(b1-4)Glc
# How it was run: as §1
# GalNAc(b1-4)GlcNAc = target: GalNAc(b1-4)GlcNAc
# How it was run: as §1
# [9] = target: GlcNAc(a1-4)Gal(b1-4)GlcNAc(b1-3)Gal(b1-4)Glc
# How it was run: as §1
# [10] = target: GlcNAc(b1-2)Man(a1-3)[GlcNAc(b1-2)Man(a1-6)]Man(b1-4)GlcNAc(b1-4)GlcNAc
# How it was run: as §1
# [11] = target: GlcNAc(b1-3)Gal(b1-4)GlcNAc(b1-3)Gal(b1-4)GlcNAc(b1-2)[GlcNAc(b1-3)Gal(b1-4)GlcNAc(b1-3)Gal(b1-4)GlcNAc(b1-6)]Man(a1-6)[GlcNAc(b1-3)Gal(b1-4)GlcNAc(b1-3)Gal(b1-4)GlcNAc(b1-2)Man(a1-3)]Man(b1-4)GlcNAc(b1-4)[Fuc(a1-6)]GlcNAc
# How it was run: as §1
# [12] = target: GlcNAc(b1-4)[GlcNAc(b1-6)]GalNAc
# How it was run: as §1
# [13] = target: GlcNAc6S(b1-3)Gal(b1-4)GlcNAc
# How it was run: as §1
# Neu5Ac(a2-3)Gal = target: Neu5Ac(a2-3)Gal
# How it was run: as §1
# [14] = target: Neu5Ac(a2-3)Gal(b1-3)GlcNAc(b1-2)Man
# How it was run: as §1
# [15] = target: Neu5Ac(a2-3)Gal(b1-3)[Neu5Ac(a2-6)]GalNAc
# How it was run: as §1
# [16] = target: Neu5Ac(a2-3)Gal6S(b1-4)GlcNAc
# How it was run: as §1
# Neu5Ac(a2-3)GalNAc = target: Neu5Ac(a2-3)GalNAc
# How it was run: as §1
# [17] = target: Neu5Ac(a2-6)Gal(b1-4)GlcNAc(b1-2)Man(a1-6)[Gal(b1-4)GlcNAc(b1-2)Man(a1-3)]Man(b1-4)GlcNAc(b1-4)GlcNAc
# How it was run: as §1
# [18] = target: Neu5Ac(a2-6)Gal(b1-4)GlcNAc(b1-3)Gal(b1-4)GlcNAc(b1-2)Man(a1-3)[Neu5Ac(a2-6)Gal(b1-4)GlcNAc(b1-3)Gal(b1-4)GlcNAc(b1-2)Man(a1-6)]GalNAc
# How it was run: as §1
# [19] = target: Neu5Ac(a2-6)Gal(b1-4)GlcNAc(b1-3)Gal(b1-4)[Fuc(a1-3)]GlcNAc(b1-3)Gal(b1-4)[Fuc(a1-3)]GlcNAc
# How it was run: as §1
# [20] = target: Neu5Ac(a2-6)Gal(b1-4)GlcNAc(b1-3)[Neu5Ac(a2-6)Gal(b1-4)GlcNAc(b1-6)]GalNAc
# How it was run: as §1
# [21] = target: Neu5Ac(a2-8)Neu5Ac(a2-8)Neu5Ac
# How it was run: as §1
# Neu5Ac(b2-6)GalNAc = target: Neu5Ac(b2-6)GalNAc
# How it was run: as §1
# [22] = target: Neu5Gc(a2-3)Gal(b1-3)GlcNAc
# How it was run: as §1
binder,measurement,setting,value
B1,glycan array binding signal (z-score),Gal(b1-4)GlcNAc,0.708
same,glycan array binding signal (z-score),[1],-0.702
same,glycan array binding signal (z-score),[2],-0.552
same,glycan array binding signal (z-score),[3],0.037
same,glycan array binding signal (z-score),[4],0.414
same,glycan array binding signal (z-score),[5],4.34
same,glycan array binding signal (z-score),Gal6S(b1-3)GlcNAc6S,-0.529
same,glycan array binding signal (z-score),[6],-0.513
same,glycan array binding signal (z-score),[7],2.47
same,glycan array binding signal (z-score),[8],-0.39
same,glycan array binding signal (z-score),GalNAc(b1-4)GlcNAc,8.76
same,glycan array binding signal (z-score),[9],-0.389
same,glycan array binding signal (z-score),[10],-0.443
same,glycan array binding signal (z-score),[11],0.144
same,glycan array binding signal (z-score),[12],0.541
same,glycan array binding signal (z-score),[13],1.26
same,glycan array binding signal (z-score),Neu5Ac(a2-3)Gal,-0.106
same,glycan array binding signal (z-score),[14],-0.011
same,glycan array binding signal (z-score),[15],-0.391
same,glycan array binding signal (z-score),[16],-0.571
same,glycan array binding signal (z-score),Neu5Ac(a2-3)GalNAc,-0.206
same,glycan array binding signal (z-score),[17],-0.165
same,glycan array binding signal (z-score),[18],0.243
same,glycan array binding signal (z-score),[19],-0.054
same,glycan array binding signal (z-score),[20],0.077
same,glycan array binding signal (z-score),[21],-0.58
same,glycan array binding signal (z-score),Neu5Ac(b2-6)GalNAc,-0.728
same,glycan array binding signal (z-score),[22],-0.145
